Inconclusive results are not listed. The source made the active and inactive calls. The calls were made as follows, unless noted: active = hit-call score of the fitted dose curve at least 0.9, where 1 is the maximum; inactive = score below 0.9.
Key:
[1] = CCTE_Mundy_HCI_Cortical_Synap_Neur_Matur_NeuriteSpotCountPerNeuriteLength: CCTE's Synaptogenesis and Neurite Maturation Assay in rat cortical cells for Neurite Spot Count per Neurite Length, Mundy Lab (AID 2284210)
How it was run: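 Neurite-associated synapse density (synaptophysin puncta per unit neurite length) is measured by fluorescence high-content imaging in rat cortical cultures treated from DIV 7 and fixed at DIV 12, with DMSO as negative control.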

[2] = CCTE_Mundy_HCI_Cortical_Synap_Neur_Matur_BPCount: CCTE's Synaptogenesis and Neurite Maturation Assay in rat cortical cells for Branch Point Count, Mundy Lab (AID 2284211)
How it was run: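 HCI read-out of branch points from MAP2/synaptophysin/Hoechst immunofluorescence; rat cortical cultures, AraC DIV 5, dosing DIV 7, fixed DIV 12; fit in positive direction vs DMSO baseline.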

[3] = CCTE_Mundy_HCI_Cortical_NOG_NeuriteCount: CCTE's Neurite Outgrowth Assay in rat cortical cells for Neurite Count, Mundy Lab (AID 2284212);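 also: cells fixed about two days after chemical exposure began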
How it was run: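 Rat cortical primary cells; compound added 2 h post-plating, 1/10 dilution of working solution. Anti-betaIII-tubulin/AF488 ICC; ArrayScan neurite count vs DMSO.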

[4] = CCTE_Mundy_HCI_Cortical_NOG_NeuriteLength: CCTE's Neurite Outgrowth Assay in rat cortical cells for Neurite Length, Mundy Lab (AID 2284213)
How it was run: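 First, rat primary cortical cells were plated and, 2 h later, given test chemical as a 1/10 dilution. Finally, βIII-tubulin immunostaining enabled automated imaging of neurite length.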

[5] = CCTE_Mundy_HCI_Cortical_Synap_Neur_Matur_NeuriteLength: CCTE's Synaptogenesis and Neurite Maturation Assay in rat cortical cells for Neurite Length, Mundy Lab (AID 2284214)
How it was run: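 Neurite length quantified by automated high-content imaging of MAP2, synaptophysin and Hoechst staining. Rat cortical cells received chemical from DIV 7 to DIV 12 […], glial growth arrested by AraC at DIV 5; DMSO baseline.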

[6] = CCTE_Mundy_HCI_Cortical_Synap_Neur_Matur_NeuriteSpotCountPerNeuron: CCTE's Synaptogenesis and Neurite Maturation Assay in rat cortical cells for Neurite Spot Count per Neuron Count, Mundy Lab (AID 2284215)
How it was run: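 Rat primary cortical cells received AraC at DIV 5, then chemicals with a media change at DIV 7, and were fixed at DIV 12. Synaptophysin puncta on MAP2-stained neurites per neuron were counted by high-content imaging, fitted relative to DMSO.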

[7] = CCTE_Mundy_HCI_Cortical_Synap_Neur_Matur_SynapseCount: CCTE's Synaptogenesis and Neurite Maturation Assay in rat cortical cells for Synapse Count, Mundy Lab (AID 2284218)
How it was run: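 High-content imaging of synaptophysin puncta per MAP2-positive neuron (Hoechst nuclei) in rat cortical cells exposed DIV 7–12 after glial arrest with AraC at DIV 5; decrease relative to DMSO scored.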

[8] = CCTE_Mundy_HCI_Cortical_Synap_Neur_Matur_NeuriteCount: CCTE's Synaptogenesis and Neurite Maturation Assay in rat cortical cells for Neurite Count, Mundy Lab (AID 2284222);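 also: exposure from day 7 to day 12 in vitro with readout at day 12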
How it was run: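 Rat primary cortical cells; AraC added at DIV 5, chemicals dosed with media change at DIV 7 through DIV 12. MAP2/synaptophysin/Hoechst immunostaining, high-content imaging of neurite number; fitted relative to DMSO.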

[9] = UKN2_HCS_IMR90_cell_viability: Viability Assessment in the University of Konstanz (UKN) Leist Lab Neural Crest Cell Migration Assay in human induced IMR90 Pluripotent Stem Cells (UKN2) (AID 2284233);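 also: viability of neural crest cells differentiated from IMR90 iPSC measured by calcein-AM fluorescence imaging; cells exposed to compound for 24 h after a 24 h migration phase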
How it was run: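 cMINC format, iPSC-derived neural crest (IMR90); 24 h migration (EGF/FGF, N2-S), then 24 h toxicant. Calcein-AM/H-33342 stain 30 min; fluorescence intensity by HCS; DMSO-normalised, bidirectional fitting.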

[10] = CCTE_Mundy_HCI_Cortical_NOG_BPCount: CCTE's Neurite Outgrowth Assay in rat cortical cells for Branch Point Count, Mundy Lab (AID 2284237)
How it was run: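 Measured 50.33 h after dosing, this morphology endpoint uses rat primary cortical cultures labelled for betaIII-tubulin. Branch points are quantified by high-content imaging, with DMSO as negative control and baseline.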

[11] = CCTE_Mundy_HCI_hNP1_Casp3_7: CCTE's Caspase-Glo 3/7 Assay in human neuroprogenitor cells for Apoptosis, Mundy Lab (AID 2284240)
How it was run: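 Neuroepithelial-lineage stem cells from WA09 embryonic cells were treated with chemicals after 40–44 h of culture. Twenty-four hours later, caspase-3/7 activation was detected luminescently after a 30 min room-temperature reagent step, with DMSO as baseline.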

[12] = IUF_NPC2c_oligodendrocyte_migration_120hr: Leibniz Research Institute for Environmental Medicine (IUF) 120-hour Neural Progenitor Cell Migration Assay for Oligodendrocyte Migration (NPC2c) (AID 2284297);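 also: O4-positive oligodendrocyte migration distance divided by radial glia migration distance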
How it was run: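 Human fetal cortex-derived neural progenitor spheres (0.3 mm) were plated on poly-D-lysine/laminin in N2 differentiation medium and exposed to 7 concentrations for 120 h, with half-medium renewal at day 3. Oligodendrocyte migration distance was normalized to radial glia migration, relative to DMSO.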

[13] = IUF_NPC2a_radial_glia_migration_120hr: Leibniz Research Institute for Environmental Medicine (IUF) 120-hour Neural Progenitor Cell Migration Assay for Radial Glia Migration (NPC2a) (AID 2284298)
How it was run: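 Single 0.3 mm primary human fetal-cortex (GW 16-19) NPC spheres were plated on poly-D-lysine/laminin in N2 differentiation medium and exposed from day 0 for 120 h, half-medium refreshed day 3. Migration distance came from Hoechst nuclei-density imaging, relative to DMSO.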

[14] = IUF_NPC2a_radial_glia_migration_72hr: Leibniz Research Institute for Environmental Medicine (IUF) 72-hour Neural Progenitor Cell Migration Assay for Radial Glia Migration (NPC2a) (AID 2284299)
How it was run: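 Radial glia migration (µm, sphere core edge to migration front, four directions averaged) from brightfield images at 72 h; hNPC spheres differentiating on PDL/laminin in N2 medium, compound exposure at 7 concentrations from plating.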

[15] = IUF_NPC2b_neuronal_migration_120hr: Leibniz Research Institute for Environmental Medicine (IUF) 120-hour Neural Progenitor Cell Migration Assay for Neuron Migration (NPC2b) (AID 2284300)
How it was run: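 Primary human fetal cortex neural progenitor spheres (0.3 mm) plated on poly-D-lysine/laminin in N2 differentiation medium, exposed 120 h with half-medium refresh at day 3. TUBB3-stained neuron distance from sphere core, normalized to radial glia migration, versus DMSO.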

[16] = IUF_NPC3_neuronal_differentiation_120hr: Leibniz Research Institute for Environmental Medicine (IUF) 120-hour Neuronal Differentiation Assay (NPC3) (AID 2284301)
How it was run: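 Neuronal differentiation of primary human neural progenitors measured by high-content imaging: percent TUBB3+ of Hoechst+ nuclei within migrated area at 120 h, seven-point serial dilution plus solvent control, gain or loss relative to DMSO.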

[17] = IUF_NPC4_neurite_length_120hr: Leibniz Research Institute for Environmental Medicine (IUF) 120-hour Neuronal Morphology Assay for Neurite Length (NPC4) (AID 2284302)
How it was run: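 Neurons from differentiating human fetal neural progenitor spheres are scored for average neurite length after five days of compound exposure. Fitting uses DMSO as negative control.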

[18] = IUF_NPC5_oligodendrocyte_differentiation_120hr: Leibniz Research Institute for Environmental Medicine (IUF) 120-hour Oligodendrocyte Differentiation Assay (NPC5) (AID 2284304; active = hit-call score of the fitted dose curve at least 0.9, where 1 is the maximum;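 also: primary human fetal neural progenitor spheres plated to migrate and differentiate; share of O4-positive cells among Hoechst nuclei found by CNN image analysis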)
How it was run: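 Primary human fetal (GW 16-19) neural progenitor spheres (0.3 mm) plated on poly-D-lysine/laminin in N2 differentiation medium, exposed from day 0 for 120 h with half-medium refresh at day 3; O4-positive cells as percent of Hoechst nuclei, CNN-identified, versus DMSO.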

[19] = IUF_NPC4_neurite_area_120hr: Leibniz Research Institute for Environmental Medicine (IUF) 120-hour Neuronal Morphology Assay for Neurite Area (NPC4) (AID 2284305; active = hit-call score of the fitted dose curve at least 0.9, where 1 is the maximum)
How it was run: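 Endpoint at 120 h: automated imaging of TUBB3/Hoechst-stained differentiating human neural progenitor spheres, neurite area per neuron from skeletonization. DMSO solvent control, not above 0.1%, set the baseline; medium was half-replaced on day 3.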

[20] = IUF_NPC2-5_cytotoxicity_72hr: Cytotoxicity Assessment at 72 hours in the Leibniz Research Institute for Environmental Medicine (IUF) Neural Progenitor Cell Migration and Differentiation Assay for Cytotoxicity (NPC2-5) (AID 2284306; active = hit-call score of the fitted dose curve at least 0.9, where 1 is the maximum;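 also: LDH release into supernatant measured by resorufin fluorescence marking membrane damage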)
How it was run: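 Primary human neural progenitor spheres migrate and differentiate on laminin. Compound is present from the start of differentiation, with DMSO kept at or below 0.1%. At 72 h, supernatant LDH is quantified fluorometrically, with values fitted in the positive direction.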

[21] = IUF_NPC2-5_cytotoxicity_120hr: Cytotoxicity Assessment at 120 hours in the Leibniz Research Institute for Environmental Medicine (IUF) Neural Progenitor Cell Migration and Differentiation Assay (NPC2-5) (AID 2284307; active = hit-call score of the fitted dose curve at least 0.9, where 1 is the maximum)
How it was run: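 Human fetal neural progenitor spheres (0.3 mm, GW 16-19 cortex) were plated on poly-D-lysine/laminin in N2 differentiation medium and exposed for 120 h, with half-medium refresh at day 3. LDH release into supernatant was read by resorufin fluorescence.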

[22] = IUF_NPC2-5_cell_number_120hr: Cell Number Assessment at 120 hours in the Leibniz Research Institute for Environmental Medicine (IUF) Neural Progenitor Cell Migration and Differentiation Assay (NPC2-5) (AID 2284308);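 also: count of Hoechst-stained nuclei in migration zone around plated human neural progenitor spheres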
How it was run: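 Primary human fetal neural progenitor spheres (GW 16-19, 0.3 mm) plated on poly-D-lysine/laminin in N2 differentiation medium, exposed from day 0 for 120 h with half-medium refresh at day 3; Hoechst-positive nuclei counted in migration area versus DMSO control.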

[23] = IUF_NPC2-5_viability_120hr: Viability Assessment at 120 hours in the Leibniz Research Institute for Environmental Medicine (IUF) Neural Progenitor Cell Migration and Differentiation Assay (NPC2-5) (AID 2284312)
How it was run: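 Human fetal (GW 16-19) neural progenitor spheres of 0.3 mm were plated on poly-D-lysine/laminin in N2 differentiation medium and exposed from day 0 for 120 h, with half-medium refresh at day 3. Viability was read as alamar blue resazurin-to-resorufin fluorescence against DMSO.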

[24] = CCTE_Mundy_HCI_iCellGluta_NOG_NeuriteLength: CCTE's Neurite Outgrowth Assay in iCellGluta cells for Neurite Length, Mundy Lab (AID 2284318; active = hit-call score of the fitted dose curve at least 0.9, where 1 is the maximum)
How it was run: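 Automated high-content imaging of betaIII-tubulin (Alexa Fluor-488) and Hoechst-stained cells gave neurite length, normalized to the DMSO baseline.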

[25] = IUF_NPC1_cytotoxicity_72hr: Cytotoxicity Assessment at 72 hours in the Leibniz Research Institute for Environmental Medicine (IUF) Neural Progenitor Cell Proliferation Assay (NPC1) (AID 2284332; active = hit-call score of the fitted dose curve at least 0.9, where 1 is the maximum;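 also: rising LDH signal means more cytotoxicity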)
How it was run: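 Cytotoxicity by LDH membrane-integrity assay on medium supernatants, fluorescence via resazurin reduction, after 3-day single exposure of primary hNPC spheres at 37C, pH 7.2-7.6 with growth factors. Fitted upward against baseline.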

[26] = CCTE_Mundy_HCI_iCellGluta_NOG_NeuronCount: CCTE's Neurite Outgrowth Assay in iCellGluta cells for Neuron Count, Mundy Lab (AID 2284340; active = hit-call score of the fitted dose curve at least 0.9, where 1 is the maximum;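 also: cells fixed about 48 h after compound addition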)
How it was run: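 Neuron count read by automated high-content imaging of Hoechst 33342 and betaIII-tubulin/Alexa Fluor-488 labelling in human iPSC glutamatergic neurons. Activity fitted relative to DMSO.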

[27] = CCTE_Mundy_HCI_iCellGluta_NOG_NeuriteCount: CCTE's Neurite Outgrowth Assay in iCellGluta cells for Neurite Count, Mundy Lab (AID 2284342; active = hit-call score of the fitted dose curve at least 0.9, where 1 is the maximum;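 also: chemical exposure about 48 hours starting 2 hours after plating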)

Measured: AC50

[Cl-].[Cl-].[NH2-].[NH2-].[Pt+4]
inactive: [1] | [3] | [4] | [5] | [6] | [7] | [8] | [9] | [10] | [11] | [12] | [13] | [14] | [15] | [18] | [19] | [21] | [23] | [25]
active: [2] 29 nM | [16] 9.95 µM | [17] 33.2 µM | [20] 34.7 µM | [22] 28.4 µM | [24] 26 µM | [26] 85.7 µM | [27] 70 µM

From PubChem BioAssay (EPA / NIEHS)
